LASV entry inh – inhibitors of Lassa virus binding or cell entry; actives 1.2% (n = 300,000); AID 540256; Lassa virus pseudotype entry inhibition, cell reporter; Potency, µM (series often up to 37.9 µM), inactives show top-dose activity change, negative = inhibition, hits mostly inhibitors; calls by dose curve; tested in HEK293 cells; further: potency means the concentration at half of the fitted maximal effect; nearly all actives have a fitted effect of over 50% in size
FMDV inh – antivirals against foot and mouth disease virus; FMDV antiviral cell-based qHTS; Potency, µM (highest dose often 57.9 µM), without a hit: at the top dose activity change, negative = inhibition, most hits filed as inhibitors; actives 1.2% (n = 410,000); calls by dose curve; tested in HEK293T cells; further: read-out not given here; potency means the concentration at half of the fitted maximal effect; nearly all actives have a fitted effect of over 45% in size
HCV inhibitor – HCV inhibition | Huh7.5.1 HCVcc-Cre infection, luciferase reporter, 44 h | Potency, µM (series often up to 41.8 µM), without a hit: at the highest dose activity change, negative = inhibition, actives largely listed as inhibitors | actives 3.4% (n = 340,000) | AID 651820; active means well fitted inhibition curve with a large enough effect; inconclusive means small, poorly fitted or top-dose-only effect, or another doubt; inactive means no such curve, though single readings can be large or run the other way; further: potency means the concentration at half of the fitted maximal effect
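HCVcc-Cre virus at an moi near 0.5 was added right after compound to cells cultured 4 h from seeding (1,000 cells/well). Luciferase activity was determined 44 h later, 15 min after substrate addition at RT.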
HCMV antiviral – blocks human cytomegalovirus replication; AID 1259415; actives 4.5% (n = 410,000); activity change, negative = inhibition, % at 57.5 µM; HFF cells, HCMV-luciferase reporter, 72 h; hits give low values; in the data active means activity change below about -60%; inconclusive means no clear call, values can overlap the other calls; inactive means above about -39%
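Steps: HFFs plated, 16 h 37C; compounds added; HCMV-luciferase added to MOI 1 PFU/cell; 72 h 37C; OneGlo reagent, 5 min room temperature; luminescence read, normalized to controls.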
Marburg entry inh – blocks Marburg virus binding to or entry into cells. Marburg virus pseudotyped entry inhibition, cell reporter. Potency, µM (series often up to 37.8 µM), for the others: top-dose activity change, negative = inhibition, actives largely listed as inhibitors. actives 1.8% (n = 300,000). AID 540276; calls by dose curve; tested in HEK293 cells; further: potency means the concentration at half of the fitted maximal effect
* hit, by the source's call; ? = inconclusive; nt = no result given; + = active, no number; [ ] = another dose, or the depositor's remark. Most compounds without a hit are left out; they make up all but 7.9% or so of the library. On the % scale 0 is the no-effect control and ±100 the full control effect.

SMILES	LASV entry inh	FMDV inh	HCV inhibitor	HCMV antiviral	Marburg entry inh
NCCCC[C@H]1CN=C(N)N1CCCCC1CCCCC1	nt	-9%	15%	-82*	nt
O=C(O)c1ccc(Cl)c(S(=O)(=O)Nc2ccccc2N2CCOCC2)c1	1%	-3%	7%	-20	28%[46.1 µM]
COC(=O)c1ccccc1NC(=O)C1CCCN(c2nnc(C)c3c(C)n(-c4ccccc4)nc23)C1 (stereo not given)	2%[46.1 µM]	-12%	nt	-12	nt
O[C@H]1C[C@H](c2ccccc2)N(CC2CCCCC2)C[C@H]1n1cc(-c2ccc(F)cc2)nn1	-35%[46.1 µM]	nt	nt	nt	nt
COc1ccc(Cl)cc1NC(=O)Cn1cc2c(n1)CCC(C)C2 (stereo not given)	1%[46.1 µM]	-12%	nt	-15	4%[46.1 µM]
COCCCN1C(=O)c2[nH]nc(-c3ccccc3O)c2C1c1ccc(Cl)cc1 (stereo not given)	?	?	?	5	?
COc1ccc(/C=C2/C(=O)ON=C2c2ccccc2)cc1OC	-5%	22µM*	-2%	83	2%[46.1 µM]
Cc1ccccc1/C=C/c1cc[n+](C)cc1	nt	-6%	?	?	nt
Cn1c(SCc2cc(=O)n3cc(Br)ccc3n2)nnc1C1COc2ccccc2O1 (stereo not given)	17%	-18%	2%	11	0%
O=C(NCCc1ccccc1)c1oc2ccccc2c1COc1ccccc1	9%	17%	?	25	?
CC1=C(C(=O)Nc2ccc(F)cc2)C(c2ccc(N(C)C)cc2)NC(=O)N1 (stereo not given)	7%[46.1 µM]	-4%	nt	11	6%[46.1 µM]
Cc1cnc(-n2ncc(C(=O)NCCN3CCOCC3)c2-c2cccs2)nc1-c1ccc(F)cc1	nt	-2%	nt	nt	nt
CCCCC(=O)Nc1ccc(OCc2cc(=O)n3c(C)csc3n2)cc1	-7%[46.1 µM]	0%	nt	-12	0%[46.1 µM]
Cc1ccc(NC(=O)c2cc(-c3ccco3)nc3ccccc23)cc1S(=O)(=O)N1CCOCC1	-22%	-21%	-14%	-3	?
CCOc1ccc(NC(=O)c2cc(S(=O)(=O)NC3CCCC3)ccc2F)cc1	-1%[46.1 µM]	14%	nt	-61*	nt
Cc1ccc(NC(=O)Cc2ccc(Cl)cc2)cc1S(=O)(=O)N1CCCCCC1	nt	?	10µM*	-26	nt
CCOC(=O)c1c(NC(NC(=O)CF)C(Cl)(Cl)Cl)sc2c1CCCC2 (stereo not given)	?	-17%	?	-12	?
CC(C)c1ccccc1-n1c(SCC(=O)N2CCc3ccccc3C2)nc2ccccc2c1=O	?	?	10µM*	-95*	?
COC(=O)c1ccc(N2C(c3cc(OC)cc(OC)c3)=Cc3ccc(OC)cc3C2CC(=O)c2ccco2)cc1 (stereo not given)	nt	4%	nt	24	nt
Cc1ccc(O)c(N=NC2=C(O)CC(C)(C)CC2=O)c1	?	22%	?	-101*	10µM*
COc1ccc(C(=O)CSc2nc3ccccc3n2CC(=O)c2ccccc2)cc1	-1%	nt	?	-66*	-11%
Cc1cnc(-n2ncc(C(=O)NCCc3ccccn3)c2C)nc1-c1ccc(F)cc1	nt	-1%	nt	nt	nt
C#CCN1CC(=O)N(COC(=O)C2C(C=C(C)C)C2(C)C)C1=O (stereo not given)	nt	nt	nt	-19	nt
Cc1ccc(C)c(Cn2c(=O)n(Cc3ccccc3)c(=O)c3c(C)c(C)sc32)c1	7%[46.1 µM]	-24%	nt	-1	20%[46.1 µM]
O=C(COc1ccccc1[N+](=O)[O-])Nc1cccc(Cl)c1N1CCOCC1	?	40µM*	?	-39	?
SMILES	LASV entry inh	FMDV inh	HCV inhibitor	HCMV antiviral	Marburg entry inh
COc1ccccc1Nc1nc(-c2ccc3c(c2)NC(=O)CO3)cs1	nt	?	10µM*	-64*	nt
O=C1/C(=C\c2ccccc2)SC(=S)N1CCC(=O)N1CCCCC1CCO (stereo not given)	nt	0%	22%	-86*	nt
COC(=O)c1cc(NC(=O)/C=C/c2ccc3c(c2)OCO3)cc(C(=O)OC)c1	?	-10%	?	27	?
COc1ccc(N(C)S(=O)(=O)c2ccc(C)cc2)c([N+](=O)[O-])c1	13µM*	-17%	-7%	?	6%[46.1 µM]
CC(=O)Nc1ccc(NC(=O)CSc2nc3c([nH]c4ccccc43)c(=O)n2-c2ccccc2F)cc1	2%	-28%	?	-25	?
COc1ccc(OCC(O)Cn2c(=N)n(CCN3CCOCC3)c3ccccc32)cc1 (stereo not given)	6%	11%	-19%	-18	?
CCOC(=O)C1CCN(c2ncnc3c2nc2n3CCCCC2)CC1	-3%[46.1 µM]	21%	nt	61	nt
O=C(CSc1nccn1-c1ccc(Cl)cc1)Nc1cccc2ccccc12	?	-17%	nt	?	nt
Cc1cc(C)n(-c2nc(NCCC(C)C)c3c4c(sc3n2)COC(C)(C)C4)n1	9%	0%	-5%	-96*	?
CCCNC(=O)Cn1c(=O)c2cccn2c2cccnc21	7%[46.1 µM]	-1%	nt	-81*	nt
CCOCN(C(=O)CSc1nc2ccccc2[nH]1)c1c(C)cccc1CC	-18%[46.1 µM]	3%	nt	-2	-20%[46.1 µM]
O=C(c1cccs1)c1cn(CCOc2ccc(F)cc2)c2ccccc12	21%[46.1 µM]	-21%	nt	37	-15%[46.1 µM]
O=C(Nc1c(Cl)ccc2nsnc12)c1ccc([N+](=O)[O-])o1	nt	-26%	?	-106*	nt
Cc1ccc2c(c1)c1c(c(=O)n(-c3cccc(Cl)c3)c(=O)n1CC(=O)NCC1CCCO1)n2C (stereo not given)	17%[46.1 µM]	-1%	nt	4	nt
Cc1cccc(C)c1NC(=O)CN(C)C(=O)c1cccc(S(=O)(=O)N2CCN(c3ccc(F)cc3)CC2)c1	?	?	?	-87*	?
CN1CCc2nc3sc(C(=O)Nc4ccccc4C(F)(F)F)c(N)c3cc2C1	16%[46.1 µM]	-31%	nt	-31	-3%[46.1 µM]
Cc1ccc(C(=O)N2CCCCC2)cc1NC1=C(Cl)C(=O)N(Cc2ccccc2)C1=O	nt	?	?	-66*	nt
COc1ccc(NC(=O)N[C@H]2CC[C@@]34CCCN3C(=O)CCC[C@H]4C2Cc2ccccc2)cc1 (stereo not given in full)	nt	nt	nt	5	nt
COCCOC(=O)c1[nH]c2c(c1C)C(=O)CC(c1cc(OC)c(OC)c(OC)c1)C2 (stereo not given)	?	?	13µM*	-4	10µM*
O=C(C1CCN(c2ncnc3c2nc2n3CCCCC2)CC1)N1CCN(c2ccc(Cl)cc2)CC1	13%[46.1 µM]	-4%	nt	?	nt
CC(=O)Nc1ccn(-c2ccccc2)n1	9%	53%	-5%	25	?
CC(C)(C)NC(=S)NNC(=O)[C@H]1C[C@@H]1c1ccccc1	0.89µM*	66%	23%	4	18%[46.1 µM]
O=C(NCc1ccc2c(c1)OCO2)[C@@H]1[C@@H](CO)[C@@H]2Cn3c(cccc3=O)[C@H]1N2Cc1cccnc1	nt	nt	nt	19	nt
COc1ccccc1-c1c(C#N)c(N)nc2c1CCc1ccccc1-2	?	32µM*	?	17	?
CCCCOc1ccc(S(=O)(=O)Nc2cc(OC)ccc2OC)cc1	-27%	nt	10µM*	?	?
CC(=O)N(CCC(Cc1ccccc1)c1ccco1)Cc1ccco1 (stereo not given)	nt	?	11µM*	25	nt
COc1ccccc1/C=C(\NC(=O)c1ccc(OC)c(OC)c1)C(=O)Nc1cccc([N+](=O)[O-])c1	?	-10%	-10%	-61*	2%
NS(=O)(=O)c1ccc(NC(=O)N2c3ccccc3Sc3ccccc32)cc1	?	nt	-6%	-63*	-12%

Compound activity deposited in PubChem BioAssay by National Center for Advancing Translational Sciences (NCATS).
